In PubChem BioAssay AID1671190 (National Center for Advancing Translational Sciences (NCATS), 2021):
Screen size: about 580,000 compounds; about 6,100 (1.1%) were called active. Entries that show only a call come without a potency. Inconclusive results (about 15%) are left out. Only a selection was taken, and actives are over-represented in it overall. A number with no mark means an inactive call. The call rests on the fitted dose curve; in most records, active means well fitted inhibition curve with a large enough effect; inconclusive means small, poorly fitted or top-dose-only effect, or another doubt; inactive means no such curve, though single readings can be large or run the other way.
Potency means the concentration at half of the fitted maximal effect.

What follows are compounds tested against Polyunsaturated fatty acid lipoxygenase ALOX12 (Homo sapiens) (UniProt P18054) (assay: Primary qHTS assay for inhibitors of human arachidonate 12S-lipoxygenase (ALOX12): Round 2). Details: purified 12hLO, xylenol orange hydroperoxide absorbance; series mostly up to 108 µM.
Sequence of Polyunsaturated fatty acid lipoxygenase ALOX12 (Homo sapiens) (P18054 whole entry, looked up): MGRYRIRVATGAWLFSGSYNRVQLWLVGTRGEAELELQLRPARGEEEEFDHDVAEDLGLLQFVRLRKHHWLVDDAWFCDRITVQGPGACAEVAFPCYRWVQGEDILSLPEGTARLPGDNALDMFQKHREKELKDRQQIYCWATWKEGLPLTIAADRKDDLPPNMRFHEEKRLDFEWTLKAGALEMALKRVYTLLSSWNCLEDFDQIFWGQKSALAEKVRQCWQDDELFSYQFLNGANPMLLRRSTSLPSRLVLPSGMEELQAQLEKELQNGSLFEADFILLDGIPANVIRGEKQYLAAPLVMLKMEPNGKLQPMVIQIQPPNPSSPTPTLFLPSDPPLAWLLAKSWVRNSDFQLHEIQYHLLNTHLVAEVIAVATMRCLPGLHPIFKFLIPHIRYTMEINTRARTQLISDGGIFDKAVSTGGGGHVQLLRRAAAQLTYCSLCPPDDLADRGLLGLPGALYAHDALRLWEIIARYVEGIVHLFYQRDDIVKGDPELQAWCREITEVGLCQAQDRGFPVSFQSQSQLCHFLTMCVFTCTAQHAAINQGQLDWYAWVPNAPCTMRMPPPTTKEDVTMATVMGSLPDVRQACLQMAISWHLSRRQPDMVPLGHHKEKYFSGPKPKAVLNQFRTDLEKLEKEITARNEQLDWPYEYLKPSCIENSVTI
Outline: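 Purified human 12hLO at 150 nM in 25 mM Hepes, 0.01% Triton X-100, pH 7.0, preincubated 15 min at room temperature with compound. Reaction started with 40 uM arachidonic acid, 30 min at room temperature. Hydroperoxide measured by Fe-xylenol orange, 573/405 nm absorbance ratio.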
O=C(Cc1ccc(F)cc1)N1CCC(n2cc(-c3nc(-c4ccccc4)no3)nn2)CC1 was tested, and the Potency was “inactive”.
For COc1cc(=O)n(-c2ccc(C)cc2)nc1C(=O)Nc1cccc(Cl)c1C, the Potency was “inactive”.
For Cc1cccc(NCC(=O)Nc2cc(Cl)ccc2-n2cncn2)c1C, the Potency was “inactive”.
O=S(=O)(c1ccc2nc(N3CCN(c4cccc(Cl)c4)CC3)ccc2c1)N1CCCCC1 was tested, and the Potency was “inactive”.
CCCCc1c/c(=N\O)oc2cc3occ(C)c3cc12 was tested, and the Potency was 17.8 µM (active).
CCc1ccc(-c2nc(SCc3ncc(-c4ccccc4)o3)n[nH]2)cc1 was tested, and the Potency was “inactive”.
With O=C1C(Cl)=C(Oc2ccccc2)C(=O)c2ccccc21 the Potency was 11.2 µM (active).
For Cc1ccc(C(=O)NC(c2ccc3c(c2)OCCCO3)C(C)C)cn1 (stereo not given), the Potency was “inactive”.
With CCN(CC)CCNc1ncnc2c1cnn2-c1cc(Cl)ccc1C the Potency was “inactive”.
In the case of COc1cccc(NC(=O)c2ccc3c(c2)NC(C)(COc2ccccc2)CO3)c1 (stereo not given), the Potency is reported as “inactive”.
CC1=C[C@@H](CNC2CCN(C)CC2)[C@H](C(C)C)C[C@H]1Cc1nc2ccccc2[nH]1 was tested, and the Potency was “inactive”.
With CCCCc1ccc(Nc2nnc(SCC(=O)NC(C)C)s2)cc1 the Potency was “inactive”.
With CCCCCCCC[n+]1cccc(C(=O)N2c3c(nc(N)[nH]c3=O)NC(C)C2C)c1 (stereo not given) the Potency was 44.7 µM (active).
C[C@H](NC(=O)Cc1n[nH]c(=O)c2ccccc12)C(=O)N1CCN(c2ccccc2)CC1 was tested, and the Potency was “inactive”.
In the case of CCc1cccc(C)c1NC(=O)Cn1ccn(-c2ccccc2)c(=O)c1=O, the Potency is reported as “inactive”.
In the case of O=C(COc1ccc(F)cc1)Nc1ccc2oc(-c3ccc(F)cc3)nc2c1, the Potency is reported as “inactive”.
With O=C(/C=C/c1cccc(F)c1)c1cc2ccccc2oc1=O the Potency was “inactive”.
C=CC(=O)c1ccc2ccccc2c1 was tested, and the Potency was 17.8 µM (active).
In the case of Cc1ccc(-n2c(=O)c3cccnc3n2CC(=O)Nc2ccc(F)cc2F)cc1C, the Potency is reported as “inactive”.
Cc1c(S(=O)(=O)N2CCCC2c2cccc(F)c2)cnn1C(F)F (stereo not given) was tested, and the Potency was “inactive”.
For COc1cc(C(=O)Nc2ccc(C)cc2)nc2ccc(Cl)cc12, the Potency was “inactive”.
C=CCOc1ccc(NC(=O)c2ccncc2)cc1 was tested, and the Potency was “inactive”.
In the case of COc1ccc2[nH]cc(CCNC(=O)CNc3nc(Cl)nc4nc[nH]c34)c2c1, the Potency is reported as “inactive”.
With COc1ccc(NC(=O)O[C@@H]2CO[C@H]3[C@@H]2OC[C@@H]3NC(=S)Nc2cccc3ccccc23)cc1 the Potency was “inactive”.
With CCCc1noc(CN2CCN(c3cc(C)nc(C(C)C)n3)CC2)n1 the Potency was “inactive”.
For CCc1nc(Nc2ccc3nccnc3c2)c2oc3ccccc3c2n1, the Potency was “inactive”.
With Cc1ccc(NC(=O)CN2c3ccccc3CC2C)c(Cl)c1 (stereo not given) the Potency was “inactive”.
For CC1CCCCC1NC(=O)CSc1nnc(-c2ccncc2)n1CCCN(C)C (stereo not given), the Potency was 0.355 µM (active).
CCc1nnc(NS(=O)(=O)c2ccc(NC(=S)NC(=O)c3cccs3)cc2)s1 was tested, and the Potency was 22.4 µM (active).
For Cc1ccc2[nH]cc(C(C(=O)O)N3CCN(S(=O)(=O)c4ccccc4)CC3)c2c1 (stereo not given), the Potency was “inactive”.
Cc1cc2nc(-c3ccc(NC(=O)c4cc5ccccc5o4)cc3)oc2cc1C was tested, and the Potency was “inactive”.
O=C(c1ccc2c(c1)OCO2)N1CCCN(C(=O)C2CC2)c2ccccc21 was tested, and the Potency was “inactive”.
Cc1ccc(N=C2NC(=O)/C(=C/C=C/c3ccco3)S2)cc1C was tested, and the Potency was 10 µM (active).
For S=C(NCCC1=CCCCC1)Nc1ccccc1, the Potency was “inactive”.
In the case of CC(Sc1ccc(Cl)cc1)C(=O)NCCC(=O)N1CCCC1 (stereo not given), the Potency is reported as “inactive”.
With COc1ccc(CCNC(=O)c2sc(NC(C)C)nc2C)cc1 the Potency was “inactive”.
With COc1ccc(C(=O)COC(=O)c2ccc3c(c2)OCCO3)cc1 the Potency was “inactive”.
With CC/C(=N/N=C(/CC)c1ccccc1)c1ccccc1 the Potency was “inactive”.
For Fc1ccc(N/N=C/c2cccc(/C=N/Nc3ccc(F)cc3F)c2)c(F)c1, the Potency was “inactive”.
C/C(=N/NC(=S)NCc1ccccc1)c1cccc(C(F)(F)F)c1 was tested, and the Potency was 12.6 µM (active).
With CNC(=O)c1ccc(NC(=O)CCn2c(=O)oc3cc(S(=O)(=O)N4CCCC4)ccc32)cc1 the Potency was 35.5 µM (active).
In the case of O=C(CNCc1cccs1)Nc1cc(S(=O)(=O)N2CCCC2)ccc1Cl, the Potency is reported as “inactive”.
For COC(=O)c1c(NC(=O)CCCOc2ccccc2)sc2c1CCC(C)C2 (stereo not given), the Potency was “inactive”.
With CCc1cccc2c(C(=O)CSc3nnnn3C3CC3)c[nH]c12 the Potency was “inactive”.
With O=C(NC1CCCC1)c1csc(C(O)c2cccc(Cl)c2)n1 (stereo not given) the Potency was “inactive”.
With Cc1ccc(C(NC(=O)Cc2cccs2)C(=O)Nc2ccc3c(c2)OCO3)cc1 (stereo not given) the Potency was “inactive”.
With COc1cc(/C=N/O)ccc1O the Potency was “inactive”.
For FC(F)(F)c1cccc(N/N=C/c2ccccc2)c1, the Potency was 3.55 µM (active).
With Cc1ccc(NC(=S)NC(=O)c2ccc(-c3ccccc3)cc2)c(C)c1 the Potency was 17.8 µM (active).
For CNC(=O)c1cccc(NC(=O)c2cc(C3CC3)nc3ccccc23)c1, the Potency was 39.8 µM (active).
For Cc1nc(N2CCN(CC(=O)N3CCCC3)CC2)c(C#N)c2c1COC(C)(C)C2, the Potency was “inactive”.
For CCCCCCN1CCN(C2CN(Cc3cn(Cc4ccc(F)cc4)nn3)S(=O)(=O)C2)CC1 (stereo not given), the Potency was “inactive”.
With CCC1CCCCN1C(=O)Cn1cccc1-c1nc(-c2ccc(F)cc2)no1 (stereo not given) the Potency was “inactive”.
In the case of Cc1noc(C)c1-c1cc(NCc2cccnc2)ncn1, the Potency is reported as 31.6 µM (active).
With C[C@]12CCC3=C4CCC(=O)C=C4CC[C@@H]3[C@H]1CC[C@@]2(O)CC#N the Potency was 19.3 µM (active).
In the case of O=C(COC(=O)/C=C/c1ccc(Cl)cc1)NC1CCS(=O)(=O)C1 (stereo not given), the Potency is reported as “inactive”.
Cc1[nH]c2ccccc2c1C(=O)CSc1nnc(CC(C)c2ccccc2)o1 (stereo not given) was tested, and the Potency was “inactive”.
Cc1cccc(Cn2c(=O)n(CCC(=O)NCCc3ccc(Cl)cc3)c(=O)c3sccc32)c1 was tested, and the Potency was “inactive”.
For NC(=O)Cc1csc(NC(=O)CCc2ncc(-c3ccc(Cl)cc3Cl)o2)n1, the Potency was “inactive”.
With CCN1CN(Cc2ccccc2)CNC1=S the Potency was “inactive”.
With Clc1ccc2oc([C@H]3CCN(Cc4ccccc4)C3)nc2c1 the Potency was “inactive”.
With COc1cccc(C2C(C#N)=C(N)OC3=C2S(=O)(=O)N(C)c2ccccc23)c1OC (stereo not given) the Potency was “inactive”.
For CCN(CC)CCCNC(=O)c1ccc2c(=O)n(Cc3ccc4c(c3)OCO4)c(=S)[nH]c2c1, the Potency was 39.8 µM (active).
In the case of CCOC(=O)C1Nc2ccc(C(F)(F)F)cc2C2C=CCC12 (stereo not given), the Potency is reported as 17.8 µM (active).
COCCNc1cc(-c2c(C)noc2C)ncn1 was tested, and the Potency was 39.8 µM (active).
With COc1cc(CNCCSc2nnnn2C)ccc1OCc1c(F)cccc1Cl the Potency was “inactive”.
With N#Cc1ccc(CN2C[C@@H]3C[C@H]2C(=O)Nc2ccccc2O3)cc1 the Potency was “inactive”.
With O=C1NC(=O)C(=Cc2cccc(C(F)(F)F)c2)S1 the Potency was “inactive”.
For CN1CCCN(S(=O)(=O)c2ccc3c(c2)CCC3)c2ccccc21, the Potency was “inactive”.
With O=C(Nc1nc(-c2ccco2)c(-c2ccco2)s1)c1ccco1 the Potency was 31.6 µM (active).
COc1ccc(-c2cc(N3CCN(C(=O)c4cc(OC)cc(OC)c4)CC3)n[nH]2)cc1 was tested, and the Potency was “inactive”.
O=C(CN(Cc1ccccc1)C(=O)c1ccc2c(c1)OCCO2)NCc1ccc2c(c1)OCO2 was tested, and the Potency was “inactive”.
For Cn1c(SCC(=O)N2CCc3ccccc32)nnc1-c1ccc(F)cc1, the Potency was “inactive”.
With O=C(OCc1ccccc1)N1CCOCC12CCN(Cc1cccc(O)c1)CC2 the Potency was “inactive”.
O=C(NC(=S)Nc1cccc2c(O)cccc12)c1cccc(Br)c1 was tested, and the Potency was 17.8 µM (active).
With Cc1ccc(-n2ncc3c(NNC(=O)C4CCCCC4)ncnc32)cc1 the Potency was “inactive”.
For COc1ccc(CC(=O)N[C@@H](CCSC)c2nc3ccccc3[nH]2)cc1, the Potency was “inactive”.
With CCCCCn1c(=O)[nH]c2cc(C(=O)NCCN(C)CCCC)ccc2c1=O the Potency was “inactive”.
Cc1nn(-c2ccc(C(C)C)cc2)c(C)c1[C@@H]1C=C[C@@H](NC(=S)NCC(C)C)C1 was tested, and the Potency was 56.2 µM (active).
In the case of COc1ccc(CC(=O)N2CC3ON=C(c4c(F)cccc4Cl)C3C2)cc1OC (stereo not given), the Potency is reported as “inactive”.
For COc1ccc(Oc2c(C)oc3cc(OCC(=O)N4CCNC(=O)C4)ccc3c2=O)cc1, the Potency was “inactive”.
In the case of Cc1ccc(S(=O)(=O)N2CCOCC2)cc1NC(=O)c1ccncc1, the Potency is reported as “inactive”.
In the case of COC(=O)C1=C(C)N(C)C(C)=C(C(=O)OC)C1c1cccc(Br)c1, the Potency is reported as “inactive”.
In the case of O=C(CNc1ccccc1)NNC(=O)c1cc(-c2ccccc2)nn1-c1ccccc1, the Potency is reported as “inactive”.
O=C(Cn1nc(C(=O)O)c2ccccc2c1=O)Nc1cc(F)ccc1F was tested, and the Potency was “inactive”.
For CCCCCCCOc1ccc(C(=O)Oc2cncc(Cl)c2)cc1, the Potency was “inactive”.
In the case of COc1ccc(Br)cc1/C=N/Nc1ccc(S(=O)(=O)Nc2ccccc2C(=O)O)cc1[N+](=O)[O-], the Potency is reported as 14.1 µM (active).
With CCOC(=O)C1=C(C)NC(=O)NC1c1ccc(C(=O)OC)cc1 (stereo not given) the Potency was “inactive”.
With CC(=O)OCC1(COC(C)=O)COCC(COC(C)=O)(COC(C)=O)C1=O the Potency was “inactive”.
With CCOc1cc(C2c3c(-c4c(C)cc(C)cc4O)n[nH]c3C(=O)N2CCO)ccc1O (stereo not given) the Potency was “inactive”.
In the case of CCCn1nc(C(=O)NC2CCN(C(C)C)CC2)c2ccccc2c1=O, the Potency is reported as “inactive”.
CCOc1ccc(C(=O)Nc2ncc(C)s2)cc1OC was tested, and the Potency was “inactive”.
For C(=N\N=C(c1ccccc1)c1ccccc1)/c1cn[nH]c1-c1ccccc1, the Potency was “inactive”.
For COc1ccc(-c2ccccc2CN)cc1, the activity change, negative = inhibition was 23.2% [at 176 µM].
For O=C(Nc1ccc2c(c1)OCO2)c1cc(=O)c(OCc2ccccc2F)co1, the Potency was “inactive”.
In the case of COc1ccc(-c2ccc3nnc(CNC(=O)C(C)Oc4ccc(Cl)cc4)n3n2)cc1 (stereo not given), the Potency is reported as “inactive”.
For Cc1csc(NC(=S)Nc2cccc(Cl)c2)n1, the Potency was 8.91 µM (active).
Cc1ccccc1NC(=O)CSc1nnc(C)n1-n1cccc1 was tested, and the Potency was “inactive”.
For COc1ccc(-c2ccnc(N[C@H]3CO[C@H]4[C@@H]3OC[C@H]4OC(=O)Nc3cccc4ccccc34)n2)cc1, the Potency was “inactive”.
For CCN1C(=O)[C@H]2[C@@H](c3ccc(-c4ccc(F)cc4)cc3)N[C@@](Cc3ccccc3)(C(=O)OC)[C@H]2C1=O, the Potency was “inactive”.
